In PubChem BioAssay AID1159580 (chemical genetic matrix, 2015):
Several values for one entry are separate records, joined by “and”; a condition that tells them apart may be missing. Identical values can stand only once. Among all 5,500 compounds or so, about 2,000 (36%) were called active. Inconclusive results (about 18%) are left out. Cut-off read from the data, not from the text of the source: active = normalized growth mostly below about 0.91 (no sharp cut-off); inconclusive = no clear call, values can overlap the other calls; inactive = mostly above about 0.92. The list shows a part of the results.

Assay: chemical genetic growth profiling, strain panel (AID 1159580);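 note: tested at 20 µM; growth read once vehicle control cultures reached saturation at 30 °C; 1 = growth at the plate median or of vehicle wells; lower values mean less growth of the strain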
Details: S. cerevisiae deletion strains, growth OD

Measured: normalized growth

COC(=O)Nc1nc2ccc(C(=O)c3ccccc3)cc2[nH]1
active: locus YBL061C, strain skt5, active compounds read low 0.903 | locus YBR009C, strain hhf1, active compounds read low 0.898 | locus YBR023C, strain chs3, active compounds read low 0.913 | locus YBR231C, strain swc5, active compounds read low 0.261 | locus YCL016C, strain dcc1, active compounds read low 0.902 | locus YCL029C, strain bik1, active compounds read low 0.781 | locus YDR137W, strain rgp1, active compounds read low 0.84 | locus YDR159W, strain sac3, active compounds read low 0.861 | locus YDR334W, strain swr1, active compounds read low 0.627 | locus YEL003W, strain gim4, active compounds read low 0.173 | locus YGL240W, strain doc1, active compounds read low 0.812 | locus YGR078C, strain PAC10, active compounds read low 0.0909 | locus YGR229C, strain SMI1, active compounds read low 0.775 | locus YHR142W, strain chs7, active compounds read low 0.872 | locus YHR200W, strain rpn10, active compounds read low 0.917 | locus YJL166W, strain qcr8, active compounds read low 0.868 | locus YJR066W, strain TOR1, active compounds read low 0.819
inactive: locus YAL013W, strain DEP1, active compounds read low 1.02 | locus YAL021C, strain ccr4, active compounds read low 0.95 | locus YAL026C, strain drs2, active compounds read low 0.963 | locus YAL030W, strain snc1, active compounds read low 0.983 | locus YBR021W, strain FUR4, active compounds read low 0.97 | locus YBR171W, strain sec66, active compounds read low 1.01 | locus YBR229C, strain ROT2, active compounds read low 1.02 | locus YBR279W, strain paf1, active compounds read low 0.958 | locus YCL011C, strain gbp2, active compounds read low 0.962 | locus YCL069W, strain vba3, active compounds read low 0.98 | locus YCR088W, strain abp1, active compounds read low 0.977 | locus YDL005C, strain med2, active compounds read low 0.959 | locus YDL035C, strain GPR1, active compounds read low 0.967 | locus YDL040C, strain nat1, active compounds read low 0.992 | locus YDL074C, strain BRE1, active compounds read low 0.924 | locus YDL101C, strain DUN1, active compounds read low 1.03 | locus YDL134C, strain PPH21, active compounds read low 1.01 | locus YDL185W, strain tfp1, active compounds read low 1.04 | locus YDL192W, strain arf1, active compounds read low 0.99 | locus YDR001C, strain nth1, active compounds read low 0.976 | locus YDR069C, strain doa4, active compounds read low 0.952 | locus YDR101C, strain arx1, active compounds read low 0.998 | locus YDR150W, strain NUM1, active compounds read low 1.01 | locus YDR162C, strain NBP2, active compounds read low 1.01 | locus YDR195W, strain ref2 0.979 | locus YDR297W, strain sur2, active compounds read low 0.963 | locus YDR318W, strain mcm21, active compounds read low 0.954 | locus YDR335W, strain msn5, active compounds read low 0.99 | locus YDR388W, active compounds read low 0.982 | locus YDR392W, strain spt3, active compounds read low 0.805 | locus YDR502C, strain sam2, active compounds read low 0.958 | locus YEL037C, strain rad23, active compounds read low 0.981 | locus YEL061C, strain CIN8 (second series), active compounds read low 0.976 | locus YEL061C, strain CIN8, active compounds read low 1 | locus YER015W, strain faa2, active compounds read low 0.974 | locus YER016W, strain bim1, active compounds read low 0.935 | locus YER110C, active compounds read low 1.02 | locus YER111C, strain swi4, active compounds read low 0.997 | locus YER155C, strain BEM2 (second series), active compounds read low 0.896 | locus YER155C, strain BEM2, active compounds read low 0.981 | locus YER167W, strain BCK2, active compounds read low 0.94 | locus YFR010W, strain ubp6, active compounds read low 0.98 | locus YGL078C, strain dbp3, active compounds read low 0.974 | locus YGL086W, strain mad1, active compounds read low 0.999 | locus YGL167C, strain pmr1, active compounds read low 0.979 | locus YGL173C, strain kem1, active compounds read low 0.981 | locus YGL227W, strain vid30, active compounds read low 0.977 | locus YGL248W, strain PDE1, active compounds read low 0.99 | locus YGL253W, strain hxk2, active compounds read low 0.951 | locus YGR135W, strain pre9, active compounds read low 0.948 | locus YGR252W, strain gcn5, active compounds read low 0.916 | locus YHR013C, strain ard1, active compounds read low 1 | locus YHR027C, strain rpn1, active compounds read low 0.931 | locus YHR030C, strain SLT2, active compounds read low 1.01 and 0.956 | locus YHR079C, strain IRE1 (second series), active compounds read low 0.999 | locus YHR079C, strain IRE1, active compounds read low 0.937 | locus YHR094C, strain hxt1, active compounds read low 1 | locus YHR129C, strain ARP1, active compounds read low 0.969 | locus YIL066C, strain RNR3, active compounds read low 1.01 | locus YIL073C, strain SPO22, active compounds read low 0.998 | locus YIL125W, strain kgd1, active compounds read low 0.971 | locus YIR030C, strain dcg1, active compounds read low 1 | locus YJL092W, strain hpr5, active compounds read low 0.965 | locus YJL095W, strain BCK1 (second series), active compounds read low 0.996 | locus YJL095W, strain BCK1, active compounds read low 1.06 and 0.938 | locus YJL115W, strain asf1, active compounds read low 0.977 | locus YJL129C, strain trk1, active compounds read low 0.906 | locus YJL134W, strain LCB3, active compounds read low 1 | locus YJL154C, strain vps35, active compounds read low 0.981 | locus YJL164C, strain tpk1, active compounds read low 0.957 | locus YJL168C, strain set2, active compounds read low 1 | locus YJL187C, strain SWE1 (second series), active compounds read low 1.01 | locus YJL187C, strain SWE1, active compounds read low 0.934 | locus YJR043C, strain POL32, active compounds read low 0.867
